# Measured values from article PMC7862700, “An all-to-all approach to the identification of sequence-specific readers for epigenetic DNA modifications on cytosine”.
# Key:
# Experiment in all cases: DAPPL (digital affinity profiling via proximity ligation, sequencing); 10 mM Tris-HCl pH 7.5, 50 mM NaCl, 1 mM DTT, 4% glycerol, room temperature, 30 min; GST-TFs on glutathione beads, 16-mer random dsDNA library, 0.1% formaldehyde crosslink after washing; high values mean tight binding
# Settings in all cases: protein: recombinant; tags: N-terminal GST; dsDNA, one strand shown
# GABPA = target: T1, GABPA (Homo sapiens, UniProt Q06546 1-454)
# T1 sequence: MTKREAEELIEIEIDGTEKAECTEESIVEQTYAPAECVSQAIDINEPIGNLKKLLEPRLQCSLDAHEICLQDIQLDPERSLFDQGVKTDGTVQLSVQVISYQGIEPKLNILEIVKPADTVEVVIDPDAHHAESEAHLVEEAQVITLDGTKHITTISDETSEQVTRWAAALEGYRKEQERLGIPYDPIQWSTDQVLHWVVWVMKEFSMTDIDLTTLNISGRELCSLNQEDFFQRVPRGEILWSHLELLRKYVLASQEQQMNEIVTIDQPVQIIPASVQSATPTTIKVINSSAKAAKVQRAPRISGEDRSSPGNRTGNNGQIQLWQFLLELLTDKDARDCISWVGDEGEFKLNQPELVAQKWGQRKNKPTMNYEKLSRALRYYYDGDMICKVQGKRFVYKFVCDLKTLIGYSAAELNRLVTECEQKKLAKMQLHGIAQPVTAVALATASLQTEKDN
# Method in brief: (§1)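 Human transcription factors were made in yeast as GST fusions, captured on glutathione beads and barcoded with DNA. With a tag-only sample included, the pool was incubated with 200 nmole of a random double-stranded 16-mer DNA library in Tris/NaCl/DTT/glycerol buffer at room temperature for 30 min, then crosslinked with 0.1% formaldehyde after washing, ligated by proximity, amplified and sequenced. For binding signal, each hexamer's read frequency for a factor is divided by its frequency for the tag-only sample.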
# ELF1 = ELF1 (Homo sapiens, UniProt P32519 1-619)
# Method in brief: as §1
# EHF = target: T2, EHF (Homo sapiens, UniProt Q9NZC4 1-300)
# T2 sequence: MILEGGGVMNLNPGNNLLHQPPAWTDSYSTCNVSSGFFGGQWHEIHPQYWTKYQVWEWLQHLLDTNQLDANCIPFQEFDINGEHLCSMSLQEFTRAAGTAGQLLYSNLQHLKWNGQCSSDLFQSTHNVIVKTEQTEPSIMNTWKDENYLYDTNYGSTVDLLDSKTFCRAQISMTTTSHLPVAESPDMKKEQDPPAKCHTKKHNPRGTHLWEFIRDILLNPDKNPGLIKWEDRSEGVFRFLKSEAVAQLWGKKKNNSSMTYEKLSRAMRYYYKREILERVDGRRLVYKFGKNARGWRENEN
# Method in brief: as §1
# SPIC = target: T3, SPIC (Homo sapiens, UniProt Q8N5J4 1-248)
# T3 sequence: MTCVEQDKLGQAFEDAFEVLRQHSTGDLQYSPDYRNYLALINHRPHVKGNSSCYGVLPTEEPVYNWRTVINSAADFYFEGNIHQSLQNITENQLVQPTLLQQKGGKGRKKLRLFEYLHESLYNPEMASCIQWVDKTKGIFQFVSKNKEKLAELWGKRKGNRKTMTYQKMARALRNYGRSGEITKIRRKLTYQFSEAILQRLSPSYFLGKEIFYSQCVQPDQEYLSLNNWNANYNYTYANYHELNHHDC
# Method in brief: as §1
# ELF3 = target: T4, ELF3 (Homo sapiens, UniProt P78545 1-371)
# T4 sequence: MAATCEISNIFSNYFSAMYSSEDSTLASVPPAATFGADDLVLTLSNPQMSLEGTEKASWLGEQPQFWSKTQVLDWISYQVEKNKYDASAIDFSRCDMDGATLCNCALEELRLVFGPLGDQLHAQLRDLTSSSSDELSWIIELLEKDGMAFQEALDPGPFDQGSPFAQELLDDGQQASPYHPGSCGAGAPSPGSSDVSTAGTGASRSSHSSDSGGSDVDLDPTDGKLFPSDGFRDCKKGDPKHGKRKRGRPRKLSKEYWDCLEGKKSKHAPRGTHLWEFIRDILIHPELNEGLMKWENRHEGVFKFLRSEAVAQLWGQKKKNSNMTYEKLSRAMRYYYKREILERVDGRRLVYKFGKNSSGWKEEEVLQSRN
# Method in brief: as §1
# ERF = target: T5, ERF (Homo sapiens, UniProt P50548 1-548)
# T5 sequence: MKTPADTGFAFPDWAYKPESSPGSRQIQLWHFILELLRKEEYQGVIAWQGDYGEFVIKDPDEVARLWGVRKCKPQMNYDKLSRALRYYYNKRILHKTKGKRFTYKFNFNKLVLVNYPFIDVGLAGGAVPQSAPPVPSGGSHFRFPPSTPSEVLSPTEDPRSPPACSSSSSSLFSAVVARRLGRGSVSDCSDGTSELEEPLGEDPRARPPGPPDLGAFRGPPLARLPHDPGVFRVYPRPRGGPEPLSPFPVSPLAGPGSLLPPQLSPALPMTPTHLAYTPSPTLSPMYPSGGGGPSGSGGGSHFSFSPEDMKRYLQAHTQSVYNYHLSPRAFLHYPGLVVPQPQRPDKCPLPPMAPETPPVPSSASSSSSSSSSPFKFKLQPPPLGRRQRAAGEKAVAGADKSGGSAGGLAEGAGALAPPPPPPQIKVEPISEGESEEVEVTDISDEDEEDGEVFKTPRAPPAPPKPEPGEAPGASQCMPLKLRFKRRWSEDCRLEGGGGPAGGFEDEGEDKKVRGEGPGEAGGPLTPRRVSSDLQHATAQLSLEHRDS
# Method in brief: as §1
# ETS2 = target: T6, ETS2 (Homo sapiens, UniProt P15036 1-469)
# T6 sequence: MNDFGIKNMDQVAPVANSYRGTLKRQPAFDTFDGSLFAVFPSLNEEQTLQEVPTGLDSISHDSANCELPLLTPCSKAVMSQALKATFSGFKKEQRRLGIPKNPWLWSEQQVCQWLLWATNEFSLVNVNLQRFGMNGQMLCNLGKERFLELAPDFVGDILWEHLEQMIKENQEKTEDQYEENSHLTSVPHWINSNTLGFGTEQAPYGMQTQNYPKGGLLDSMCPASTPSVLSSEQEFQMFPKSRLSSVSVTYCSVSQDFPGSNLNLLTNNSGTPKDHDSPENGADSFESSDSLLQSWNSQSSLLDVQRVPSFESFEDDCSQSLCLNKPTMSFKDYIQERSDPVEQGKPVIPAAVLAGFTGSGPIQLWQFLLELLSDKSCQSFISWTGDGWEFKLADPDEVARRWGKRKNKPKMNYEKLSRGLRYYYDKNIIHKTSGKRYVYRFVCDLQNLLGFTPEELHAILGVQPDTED
# Method in brief: as §1
# SPIB = SPIB (Homo sapiens, UniProt Q01892 1-262)
# Method in brief: as §1
# ELK4 = target: T7, ELK4 (Homo sapiens, UniProt P28324-2 1-405)
# T7 sequence: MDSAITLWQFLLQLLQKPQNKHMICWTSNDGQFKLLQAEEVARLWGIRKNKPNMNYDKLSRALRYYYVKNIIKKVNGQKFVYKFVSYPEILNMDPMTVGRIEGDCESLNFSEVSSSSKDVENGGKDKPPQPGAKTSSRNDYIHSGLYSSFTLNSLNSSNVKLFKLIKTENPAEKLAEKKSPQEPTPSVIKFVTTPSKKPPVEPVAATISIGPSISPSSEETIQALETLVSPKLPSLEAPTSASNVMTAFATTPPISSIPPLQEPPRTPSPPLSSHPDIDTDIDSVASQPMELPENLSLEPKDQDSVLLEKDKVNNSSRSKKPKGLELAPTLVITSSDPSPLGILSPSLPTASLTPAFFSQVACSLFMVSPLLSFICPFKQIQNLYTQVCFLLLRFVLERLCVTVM
# Method in brief: as §1
# ETV1 = ETV1 (Homo sapiens, UniProt P50549 1-477)
# Method in brief: as §1
# ELK3 = target: T8, ELK3 (Homo sapiens, UniProt P41970 1-407)
# T8 sequence: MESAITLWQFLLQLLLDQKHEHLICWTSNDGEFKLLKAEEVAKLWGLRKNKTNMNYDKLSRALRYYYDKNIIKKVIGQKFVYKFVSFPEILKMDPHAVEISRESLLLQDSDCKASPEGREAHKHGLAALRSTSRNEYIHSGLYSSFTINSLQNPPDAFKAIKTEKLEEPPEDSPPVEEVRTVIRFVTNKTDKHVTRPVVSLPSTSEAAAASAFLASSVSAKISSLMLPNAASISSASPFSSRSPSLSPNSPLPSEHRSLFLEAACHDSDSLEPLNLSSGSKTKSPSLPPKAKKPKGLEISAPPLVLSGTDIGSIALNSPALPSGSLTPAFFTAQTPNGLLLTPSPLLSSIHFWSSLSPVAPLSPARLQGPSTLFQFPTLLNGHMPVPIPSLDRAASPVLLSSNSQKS
# Method in brief: as §1
# Chain of ELF1 (P32519 whole entry): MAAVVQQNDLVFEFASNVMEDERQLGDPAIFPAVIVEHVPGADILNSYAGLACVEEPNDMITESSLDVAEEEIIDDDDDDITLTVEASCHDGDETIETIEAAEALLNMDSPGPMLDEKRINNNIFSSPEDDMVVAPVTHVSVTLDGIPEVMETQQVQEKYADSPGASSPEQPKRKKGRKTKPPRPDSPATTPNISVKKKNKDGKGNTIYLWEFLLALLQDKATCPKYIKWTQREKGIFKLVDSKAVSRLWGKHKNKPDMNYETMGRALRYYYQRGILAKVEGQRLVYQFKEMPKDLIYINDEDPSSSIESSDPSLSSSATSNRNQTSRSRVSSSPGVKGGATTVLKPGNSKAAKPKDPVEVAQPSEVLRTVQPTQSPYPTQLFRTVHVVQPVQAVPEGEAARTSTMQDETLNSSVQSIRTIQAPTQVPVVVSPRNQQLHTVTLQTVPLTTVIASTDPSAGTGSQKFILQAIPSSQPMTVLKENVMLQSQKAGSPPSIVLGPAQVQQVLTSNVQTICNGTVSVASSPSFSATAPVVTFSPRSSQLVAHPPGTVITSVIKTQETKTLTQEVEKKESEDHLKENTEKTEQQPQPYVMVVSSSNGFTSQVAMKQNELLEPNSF
# Chain of ETV1 (P50549 whole entry): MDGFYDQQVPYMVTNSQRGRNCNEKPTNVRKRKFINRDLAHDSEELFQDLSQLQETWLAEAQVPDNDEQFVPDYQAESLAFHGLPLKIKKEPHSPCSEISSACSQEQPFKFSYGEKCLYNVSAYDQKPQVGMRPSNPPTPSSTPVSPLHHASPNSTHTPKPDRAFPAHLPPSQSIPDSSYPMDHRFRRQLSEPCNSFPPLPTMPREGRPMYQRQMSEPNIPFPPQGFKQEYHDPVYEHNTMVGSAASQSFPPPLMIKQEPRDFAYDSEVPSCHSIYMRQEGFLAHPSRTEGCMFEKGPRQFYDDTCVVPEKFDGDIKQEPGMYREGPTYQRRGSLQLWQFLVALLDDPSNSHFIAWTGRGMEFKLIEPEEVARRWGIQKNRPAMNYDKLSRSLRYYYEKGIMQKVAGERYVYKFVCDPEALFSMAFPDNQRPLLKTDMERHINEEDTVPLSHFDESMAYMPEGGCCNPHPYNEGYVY
# Chain of SPIB (Q01892 whole entry): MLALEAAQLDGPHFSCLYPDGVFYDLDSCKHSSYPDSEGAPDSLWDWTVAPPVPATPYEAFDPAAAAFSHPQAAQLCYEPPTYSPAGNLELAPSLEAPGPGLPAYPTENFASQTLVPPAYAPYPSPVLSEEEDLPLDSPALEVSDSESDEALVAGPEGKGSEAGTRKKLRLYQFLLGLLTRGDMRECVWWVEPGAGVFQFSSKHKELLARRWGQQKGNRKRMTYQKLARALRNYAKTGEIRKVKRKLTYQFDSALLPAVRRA
Sequence,binding signal (GABPA),binding signal (ELF1),binding signal (EHF),binding signal (SPIC),binding signal (ELF3),binding signal (ERF),binding signal (ETS2),binding signal (SPIB),binding signal (ELK4),binding signal (ETV1),binding signal (ELK3)
CAGCAC,"1.03 fold enrichment (6-mer frequency, TF over GST control)","1.02 fold enrichment (6-mer frequency, TF over GST control)","1 fold enrichment (6-mer frequency, TF over GST control)","1.11 fold enrichment (6-mer frequency, TF over GST control)","1.02 fold enrichment (6-mer frequency, TF over GST control)","1.04 fold enrichment (6-mer frequency, TF over GST control)","1 fold enrichment (6-mer frequency, TF over GST control)",,,,
GTGATG,,,,"1.01 fold enrichment (6-mer frequency, TF over GST control)",,,,"1.04 fold enrichment (6-mer frequency, TF over GST control)","1.18 fold enrichment (6-mer frequency, TF over GST control)","1.03 fold enrichment (6-mer frequency, TF over GST control)",
CACTGA,"1.09 fold enrichment (6-mer frequency, TF over GST control)","1.02 fold enrichment (6-mer frequency, TF over GST control)",,"1.06 fold enrichment (6-mer frequency, TF over GST control)",,,"1.04 fold enrichment (6-mer frequency, TF over GST control)",,"1.01 fold enrichment (6-mer frequency, TF over GST control)","1.09 fold enrichment (6-mer frequency, TF over GST control)","1.07 fold enrichment (6-mer frequency, TF over GST control)"
